In PubChem BioAssay (EPA / NIEHS) one finds outcome and AC50 data, which are given here for 24 compounds.

Records with an inconclusive call do not appear. The source holds several records for some structures; these can differ, active in one and inactive in another. Active and inactive are the calls of the source. The calls were made as follows, unless noted: active = hit-call score of the fitted dose curve at least 0.9, where 1 is the maximum; inactive = score below 0.9.

The nature of experiment [1]: ATG_TCF_b_cat_CIS: Attagene CIS-FACTORIAL HepG2 Assay for human T-Cell-Factor with beta-catenin (TCF/b-cat) (AID 2282965). Conditions: HepG2 TCF/beta-catenin cis-reporter transcription, actives raise or lower the signal. In outline:
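Endogenous TCF/LEF activity read as reporter transcript level via RT-PCR and capillary electrophoresis fluorescence in transfected HepG2, 24 h exposure; gain or loss of signal fitted against DMSO controls.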

Experiment [2] is described as follows: ATG_TAL_CIS: Attagene CIS-FACTORIAL HepG2 Assay for human TAL Basal Promoter (AID 2282966).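 Also: background control endpoint measuring basal TAL promoter reporter mRNA not a specific factor.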 Particulars: HepG2 Attagene cis-factorial TAL promoter reporter; actives raise or lower the signal. In outline: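 Transiently transfected HepG2 (cis-regulated reporter units), 24 h treatment, mRNA read by fluorescent CE after RT-PCR; bidirectional fit, DMSO baseline.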

A short description of experiment [3]: ATG_TGFb_CIS: Attagene CIS-FACTORIAL HepG2 Assay for human Transforming Growth Factor (TGF) (AID 2282967). Conditions: HepG2 Attagene CIS TGFb reporter, mRNA transcription; actives raise or lower the signal. In a few lines: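 Endogenous TGFB1-linked transcription factor activity read as reporter mRNA via RT-PCR and capillary electrophoresis, 24 h after dosing transiently transfected HepG2 cells. Gain or loss of signal fitted relative to DMSO.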

Experiment [4] is described as follows: ATG_VDRE_CIS: Attagene CIS-FACTORIAL HepG2 Assay for human Vitamin D Receptor Element (VDRE) (AID 2282968). Particulars: HepG2 VDRE cis-reporter transcription, actives raise or lower the signal. In outline: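 Readout is VDRE-driven reporter mRNA reflecting endogenous factor activity in human HepG2 cells, sampled 24 h post-dose. Quantification used labelled RT-PCR products separated by capillary electrophoresis; bidirectional analysis relative to DMSO.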

For experiment [5], the target named is Nuclear receptor subfamily 1 group I member 3 (Homo sapiens) (UniProt Q14994). Kind of experiment: ATG_CAR_TRANS: Attagene TRANS-FACTORIAL HepG2 Assay for human Constitutive Androstane Receptor (CAR) (AID 2282969; active = hit-call score of the fitted dose curve at least 0.9, where 1 is the maximum;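 also: activators raise reporter mRNA above DMSO so AC50 marks induction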). Conditions: HepG2 Attagene TRANS-FACTORIAL CAR reporter. In outline:
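Signal is reporter mRNA induction relative to DMSO, measured 24 h after dosing by RT-PCR with fluorescent primer extension and capillary electrophoresis. Human HepG2 liver cells carried transiently transfected chimeric NR-Gal4/GAL4-UAS reporter constructs.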

Experiment [6] addresses Estrogen receptor (Homo sapiens) (UniProt P03372). Kind of experiment: ATG_ERa_TRANS: Attagene TRANS-FACTORIAL HepG2 Assay for human Estrogen Receptor alpha (ERa) (AID 2282970; active = hit-call score of the fitted dose curve at least 0.9, where 1 is the maximum). Conditions: HepG2 Attagene TRANS ERa GAL4 reporter, mRNA. In a few lines:
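One of 30 multiplexed endpoints from a HepG2 TRANS system, this one reports ERa-Gal4-driven reporter mRNA. Transcripts were quantified 24 hours post-dosing by fluorescent RT-PCR and capillary electrophoresis, with activity scored as induction over DMSO.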

Experiment [7] deals with X-box-binding protein 1 (Homo sapiens) (UniProt P17861). Put plainly: ATG_Xbp1_CIS: Attagene CIS-FACTORIAL HepG2 Assay for human X-box Binding Protein 1 (XBP1) (AID 2282972). Particulars: HepG2 XBP1 cis-element reporter, Attagene multiplex; actives raise or lower the signal. In a few lines:
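Reporter transcripts were quantified by RT-PCR with fluorescent primer extension and capillary electrophoresis after 24 h chemical exposure. Cells: transiently transfected HepG2 carrying cis-regulated reporter constructs; data fitted bidirectionally relative to DMSO.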

A short description of experiment [8]: ATG_M_19_TRANS: Attagene TRANS-FACTORIAL HepG2 Assay for M19 Transcription Factor (Internal Marker) (AID 2282974; active = hit-call score of the fitted dose curve at least 0.9, where 1 is the maximum). Particulars: HepG2 Attagene TRANS-FACTORIAL M19 internal marker reporter. In outline: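 After transfection of HepG2 with GAL4-UAS-driven reporter constructs, cells are dosed for 24 h. Total RNA is reverse-transcribed, reporter sequences PCR-amplified and labelled, then HpaI-digested and sized by capillary electrophoresis.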

Experiment [9] can be described thus: ATG_Hpa5_TRANS: Attagene TRANS-FACTORIAL HepG2 Assay for human GAL4-Hpa5 Hepatocyte Transcription Factor Basal Promoter (AID 2282975; active = hit-call score of the fitted dose curve at least 0.9, where 1 is the maximum;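 also: hits are increases in reporter mRNA over DMSO baseline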). Conditions: HepG2 Attagene GAL4-Hpa5 transcription reporter. In a few lines:
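Gain-of-signal versus DMSO is fitted for reporter mRNA quantified by RT-PCR and capillary electrophoresis after 24 h exposure. This endpoint is an internal background marker in transiently transfected HepG2 cells carrying GAL4-UAS reporter units.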

For experiment [10], the target named is Androgen receptor (Homo sapiens) (UniProt P10275). Put plainly: ATG_AR_TRANS: Attagene TRANS-FACTORIAL HepG2 Assay for human Androgen Receptor (AR) (AID 2282973; active = hit-call score of the fitted dose curve at least 0.9, where 1 is the maximum). Particulars: HepG2 Attagene TRANS-FACTORIAL AR reporter transcription. In outline: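 HepG2 cells transiently transfected with multiplexed GAL4-UAS reporter units and chimeric NR-Gal4 fusion; 24 h compound exposure. Reporter mRNA measured by RT-PCR, 6-FAM labelling, HpaI digestion and capillary electrophoresis; gain-of-signal fitted relative to DMSO baseline.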
Sequence of Androgen receptor (Homo sapiens) (P10275 whole entry, looked up, the tested form may be a part): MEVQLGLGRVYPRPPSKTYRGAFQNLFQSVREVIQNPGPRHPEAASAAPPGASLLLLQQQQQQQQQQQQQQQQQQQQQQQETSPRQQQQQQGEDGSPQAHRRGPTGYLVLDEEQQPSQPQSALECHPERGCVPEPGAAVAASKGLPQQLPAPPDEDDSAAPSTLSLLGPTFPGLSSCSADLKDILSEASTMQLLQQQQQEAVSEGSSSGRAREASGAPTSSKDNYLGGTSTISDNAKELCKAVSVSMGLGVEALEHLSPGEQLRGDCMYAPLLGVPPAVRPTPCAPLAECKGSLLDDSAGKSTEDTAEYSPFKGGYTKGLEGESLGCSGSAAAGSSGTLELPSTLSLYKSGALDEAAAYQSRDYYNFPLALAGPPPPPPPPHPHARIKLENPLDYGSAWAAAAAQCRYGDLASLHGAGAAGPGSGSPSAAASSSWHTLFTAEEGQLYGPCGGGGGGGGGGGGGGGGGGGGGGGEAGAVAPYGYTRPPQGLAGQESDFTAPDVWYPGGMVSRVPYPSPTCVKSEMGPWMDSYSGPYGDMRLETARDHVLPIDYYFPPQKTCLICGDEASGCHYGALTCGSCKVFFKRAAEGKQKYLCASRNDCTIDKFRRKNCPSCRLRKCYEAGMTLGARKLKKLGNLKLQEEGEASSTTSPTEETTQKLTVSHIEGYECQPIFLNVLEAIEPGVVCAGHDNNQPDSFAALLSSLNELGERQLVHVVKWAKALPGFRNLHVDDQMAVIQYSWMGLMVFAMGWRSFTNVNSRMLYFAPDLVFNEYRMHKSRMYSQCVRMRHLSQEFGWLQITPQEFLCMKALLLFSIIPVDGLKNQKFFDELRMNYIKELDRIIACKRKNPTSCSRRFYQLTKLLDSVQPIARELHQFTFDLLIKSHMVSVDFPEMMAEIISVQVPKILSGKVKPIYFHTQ

Sequence of Estrogen receptor (Homo sapiens) (P03372 whole entry, looked up, the tested form may be a part): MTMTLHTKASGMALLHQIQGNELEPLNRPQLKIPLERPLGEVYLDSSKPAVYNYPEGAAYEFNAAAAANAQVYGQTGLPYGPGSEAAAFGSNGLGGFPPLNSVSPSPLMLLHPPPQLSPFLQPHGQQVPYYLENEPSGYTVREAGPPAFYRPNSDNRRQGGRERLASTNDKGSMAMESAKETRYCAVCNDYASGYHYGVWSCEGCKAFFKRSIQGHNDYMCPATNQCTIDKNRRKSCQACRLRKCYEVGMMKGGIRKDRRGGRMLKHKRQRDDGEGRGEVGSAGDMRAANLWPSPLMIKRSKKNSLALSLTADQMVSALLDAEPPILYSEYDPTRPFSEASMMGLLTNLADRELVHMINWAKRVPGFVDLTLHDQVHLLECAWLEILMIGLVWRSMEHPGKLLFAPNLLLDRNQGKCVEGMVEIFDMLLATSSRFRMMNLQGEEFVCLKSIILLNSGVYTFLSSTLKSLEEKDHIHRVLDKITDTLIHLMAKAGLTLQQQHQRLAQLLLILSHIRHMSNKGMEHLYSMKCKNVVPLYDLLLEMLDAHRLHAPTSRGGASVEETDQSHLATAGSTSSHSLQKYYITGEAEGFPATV
Sequence of X-box-binding protein 1 (Homo sapiens) (P17861 whole entry, looked up): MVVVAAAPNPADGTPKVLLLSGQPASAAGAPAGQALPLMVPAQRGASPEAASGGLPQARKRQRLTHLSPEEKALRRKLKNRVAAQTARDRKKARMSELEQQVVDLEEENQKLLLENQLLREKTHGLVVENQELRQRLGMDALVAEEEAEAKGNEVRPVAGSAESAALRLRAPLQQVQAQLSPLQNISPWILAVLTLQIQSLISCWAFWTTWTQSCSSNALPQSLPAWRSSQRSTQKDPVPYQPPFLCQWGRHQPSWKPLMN
Sequence of Nuclear receptor subfamily 1 group I member 3 (Homo sapiens) (Q14994 whole entry, looked up, the tested form may be a part): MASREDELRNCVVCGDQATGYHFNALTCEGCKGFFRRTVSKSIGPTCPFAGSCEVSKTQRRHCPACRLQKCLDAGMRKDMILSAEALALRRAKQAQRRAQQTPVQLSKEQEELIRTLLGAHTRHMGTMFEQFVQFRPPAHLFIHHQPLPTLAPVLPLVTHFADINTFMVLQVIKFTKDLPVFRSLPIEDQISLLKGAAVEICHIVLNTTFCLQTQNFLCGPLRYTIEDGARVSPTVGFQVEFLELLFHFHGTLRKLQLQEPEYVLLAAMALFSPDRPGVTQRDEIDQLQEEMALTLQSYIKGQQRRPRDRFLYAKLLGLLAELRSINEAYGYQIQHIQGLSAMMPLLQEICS

Turning to `CNC(=O)/C=C(\C)OP(=O)(OC)OC`, the call in [1], in [2], in [3], in experiment [4], in experiment [5] and in experiment [6] was inactive. Further, the outcome in [7] was inactive.

Regarding `ClC1C(Cl)C(Cl)C(Cl)C(Cl)C1Cl` (stereo not drawn), the compound was classed as inactive in [1], in experiment [2], in experiment [3], in experiment [7], in experiment [8] and in experiment [9]. Moreover, the AC50 is 100 µM (active) in [2] and 42.6 µM (active) in experiment [7].

Regarding `O=S1OCC2C(CO1)C1(Cl)C(Cl)=C(Cl)C2(Cl)C1(Cl)Cl` (stereo not drawn), the outcome in experiment [1], in [2], in [3], in [4], in [5] and in experiment [7] was inactive. Also, the compound was classed as inactive in [8]. Moreover, the AC50 in experiment [6] is 2.04 µM (active).

Regarding `CNC(=O)Oc1ccccc1OC(C)C`, the result in experiment [1], in experiment [2], in experiment [3], in [4], in [5] and in [6] was inactive. For the same compound, the call in experiment [7] and in experiment [8] was inactive.

Consider `OCCOc1ccccc1`, for which the result in experiment [1], in [2], in experiment [3], in experiment [4], in experiment [5] and in experiment [6] was inactive. Further, the compound was called inactive in experiment [7] and in experiment [8].

Take `CN1CSC(=S)N(C)C1`: the outcome in experiment [1], in experiment [2], in experiment [3] and in experiment [5] was inactive. The AC50 in experiment [4] is 78.3 µM (active); in experiment [7], 50 µM (active).

As for `[2H]C1([2H])[n+]2ccccc2-c2cccc[n+]2C1([2H])[2H]`, the result in [1], in experiment [2], in experiment [3], in experiment [4], in experiment [7] and in experiment [8] was inactive.

For the compound `CCC(C)Nc1c([N+](=O)[O-])cc(C(C)(C)C)cc1[N+](=O)[O-]` (stereo not drawn), the compound was called inactive in [1], in experiment [2], in [3], in experiment [7], in experiment [8] and in experiment [9]. For the same compound, the AC50 in experiment [4] was 19.2 µM (active); in experiment [6], 12.4 µM (active).

On to `CC(C)OC(=O)Nc1cccc(Cl)c1`, for which the compound was called inactive in experiment [1], in experiment [2], in experiment [3], in experiment [6] and in [7]. The AC50 in experiment [4] was 50 µM (active).

For the compound `CNC(=O)Oc1cccc(N=CN(C)C)c1`, the compound was classed as inactive in [1], in [2], in experiment [3], in experiment [5], in [6] and in [9]. The AC50 is 82.3 µM (active) in [4] and 90.4 µM (active) in experiment [7].

As to `CCN(CC)C(=O)SCc1ccc(Cl)cc1`, the outcome in experiment [1], in experiment [2], in experiment [3], in [7], in experiment [8] and in experiment [9] was inactive. Besides, the results for the AC50 in experiment [4] and in [6] were 24.8 µM (active) and 32.4 µM (active), respectively.

On to `COc1nn(CSP(=S)(OC)OC)c(=O)s1`, for which the compound was called inactive in experiment [1], in [2], in [3], in experiment [5], in experiment [6] and in experiment [7]. Moreover, the compound was called inactive in experiment [9]. The AC50 in experiment [4] is 50 µM (active).

`COC(=O)c1ccccc1S(=O)(=O)NC(=O)N(C)c1nc(C)nc(OC)n1`: the outcome in [1], in experiment [2], in experiment [3], in [5] and in experiment [7] was inactive.

Turning to `CC[C@H](C)[C@H]1O[C@]2(C=C[C@@H]1C)C[C@@H]1C[C@@H](C/C=C(\C)[C@@H](O[C@H]3C[C@H](OC)[C@@H](O[C@H]4C[C@H](OC)[C@@H](O)[C@H](C)O4)[C@H](C)O3)[C@@H](C)/C=C/C=C3\CO[C@@H]4[C@H](O)C(C)=C[C@@H](C(=O)O1)[C@]34O)O2` (tested in a mixture with another compound), the compound was classed as inactive in experiment [1], in experiment [2], in experiment [3], in experiment [4], in [6] and in experiment [7]. The result in experiment [8] and in experiment [9] was inactive.

Take `CC1(c2ccc(Oc3ccccc3)cc2)OC(=O)N(Nc2ccccc2)C1=O` (stereo not drawn): the compound was classed as inactive in [1], in experiment [2], in experiment [3], in [6], in [7] and in experiment [8]. Moreover, the AC50 in experiment [4] was 2.16 µM (active).

For the compound `CCS(=O)(=O)c1cccnc1S(=O)(=O)NC(=O)Nc1nc(OC)cc(OC)n1`, the compound was called inactive in [1], in experiment [2], in experiment [3], in experiment [4], in experiment [5] and in [7].

Take `CCC(C)(C)C(=O)OC1=C(c2ccc(Cl)cc2Cl)C(=O)OC12CCCCC2`: the result in [1], in experiment [2], in experiment [3], in experiment [4], in experiment [7] and in experiment [8] was inactive. For the same compound, in [9], the compound was called inactive.

`CC(C)(C)C(O)C(Oc1ccc(Cl)cc1)n1cncn1` (stereo not drawn): the call in experiment [1], in experiment [2], in experiment [3], in experiment [4], in experiment [5] and in experiment [7] was inactive. The compound was classed as inactive in [8] and in experiment [9].

`O=C(O)COc1ccc(Cl)cc1Cl`: the result in [1], in experiment [2], in experiment [3], in experiment [4], in experiment [7] and in experiment [8] was inactive. Besides, the compound was classed as inactive in experiment [9].

As for `CC(C)N(C(=O)COc1nnc(C(F)(F)F)s1)c1ccc(F)cc1`, the compound was classed as inactive in [1], in [2], in [3], in experiment [6] and in experiment [8]. Besides, the AC50 in experiment [7] is 29.7 µM (active).

As to `CCC(C)(NC(=O)c1cc(Cl)c(C)c(Cl)c1)C(=O)CCl` (stereo not drawn), the compound was classed as inactive in experiment [1], in experiment [2], in experiment [3], in experiment [5], in experiment [6] and in experiment [7]. Also, the call in [8] and in [9] was inactive.

Consider `O=C(O)CCCOc1ccc(Cl)cc1Cl`, for which the outcome in [1], in experiment [2], in experiment [3], in [4], in experiment [5] and in experiment [7] was inactive. Moreover, the compound was classed as inactive in experiment [10], in experiment [8] and in [9].

Regarding `COP(=O)(OC)OC=C(Cl)Cl`, the compound was classed as inactive in experiment [1], in experiment [2], in [3] and in [6]. Also, the AC50 in experiment [7] was 25.1 µM (active).

In the case of `COP(=S)(OC)Oc1ccc(SC)c(C)c1`, the outcome in experiment [1], in experiment [2], in experiment [3], in experiment [5], in experiment [7] and in [9] was inactive. In addition, the AC50 in experiment [4] was 25.7 µM (active); in experiment [6], 18.8 µM (active).
